HT1080NT lethal – kills 2HG-producing HT-1080-NT fibrosarcoma cells; Potency, µM (series often up to 46.1 µM), inactives show at the top dose activity, negative = less viability, most hits filed as cytotoxic; HT-1080-NT fibrosarcoma viability, CellTiter-Glo ATP luminescence, 48 h; actives 1.6% (n = 360,000);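 note: NT is the 2HG producing partner of a matched IDH1 knockdown line; 0% = DMSO-treated cells and -100% = media-only wells without cells; nearly all actives have a fitted effect of over 55% in size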
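HT-1080-NT fibrosarcoma cells (2HG-overproducing), 750 cells/well in RPMI with 5% FBS, dosed after 2 h and incubated 48 h at 37C. CellTiter-Glo luminescence normalized to DMSO and no-cell wells; concentration-response curves fitted and classed.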
KB-V1 cytotox – KB-V1 MDR subline cytotoxicity. KB-V1 MDR cells viability, CellTiter-Glo, 72 h. Potency, µM (series often up to 46.1 µM), actives largely listed as cytotoxic. actives 3.4% (n = 400,000). AID 1347076; note: % is set by controls: 0 for no effect and ±100 for the full control effect; nearly all actives have a fitted effect of over 60% in size
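Readout: CellTiter-Glo luminescence, 10 min after addition. Cells: KB-V1 MDR subline, 72 h at 37 degrees C with compound. Analysis: corrected, normalized data fitted to concentration-effect curves.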
HT1080 IDH1KD tx – toxicity to HT-1080 IDH1 knockdown cells (counter line) | actives 2% (n = 360,000) | HT-1080 IDH1 knockdown viability, ATP luminescence, 48 h | Potency, µM (top dose mostly 46.1 µM), inactives show top-dose activity, negative = toxicity, most hits filed as cytotoxic | AID 686971;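 note: 0% = DMSO wells and -100% = cell-free medium wells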
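Cytotoxicity counter-line: IDH1KD HT-1080, 48 h, CellTiter-Glo. Curves classed by r2, magnitude and activity.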
S2 tox – reduces viability in counter-screen for ATXN expression inhibitors | S2 cells (HEK-293 line with an ATXN2-luciferase reporter) viability, CellTiter-Fluor protease fluorescence, 24 h | Potency, µM (doses to about 56.7 µM), usual class: cytotoxic | actives 0.49% (n = 400,000) | AID 651635; note: nearly all actives have a fitted effect of over 40% in size
KB-3-1 cytotox – kills parental KB-3-1 adenocarcinoma cells. KB-3-1 viability, CellTiter-Glo ATP luminescence, 72 h. Potency, µM (doses to about 46.1 µM), actives largely listed as cytotoxic. actives 1.4% (n = 400,000); note: % is set by controls: 0 for no effect and ±100 for the full control effect; nearly all actives have a fitted effect of over 60% in size
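Viability of parental KB-3-1 cells, measured by CellTiter-Glo luminescence, followed a 72 h incubation at 37 °C with pinned compounds in phenol-red-free DMEM containing 10% FBS.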
ATXN2 expr inh – reduces ATXN2 reporter expression in HEK-293 cells | AID 1745845 | HEK-293 ATXN2-luciferase reporter, luminescence, 24 h | actives 0.72% (n = 360,000) | Potency, µM (doses to about 57 µM), without a hit: at the highest dose activity change, negative = inhibition, hits mostly inhibitors; note: % is set by controls: 0 for no effect and ±100 for the full control effect; nearly all actives have a fitted effect of over 55% in size
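ATXN2-luciferase reporter cells (luciferase flanked by upstream and downstream ATXN2 gene portions) were treated 24 h at 37 °C with compounds at up to 57 uM. SteadyGlo luminescence gave expression; GF-AFC fluorescence gave viability.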
* marks the source's active call; other numbers are inactive results; i = inactive; ? = inconclusive; nt = no result shown; ! = a repeat was not active; [ ] = remark or other dose. Compounds with a hit are over-represented: about 6.2% of the library has one in this group of screens. Calls come from the whole dose curve; as a rule, active = well fitted curve in the direction sought with a large enough effect; inconclusive = small, poorly fitted or top-dose-only effect, or another doubt; inactive = no such curve, though single readings can be large; an effect the other way counts as inactive or inconclusive. Potency is the fitted concentration of half-maximal effect.

SMILES	HT1080NT lethal	KB-V1 cytotox	HT1080 IDH1KD tx	S2 tox	KB-3-1 cytotox	ATXN2 expr inh
Cc1ccc2nc3n(c(=O)c2c1)-c1cc2ccccc2cc1C(=O)NC3Cc1ccc(O)cc1 (centres undefined)	9.2µM*	i	13µM*	?	?	?
CNC[C@H](Cc1ccccc1)NC[C@@H](Cc1cccc2ccccc12)NCCc1ccc(C)cc1	?	?	?	?	7.31µM*	?
N#Cc1nc(-c2ccc(OCc3ccc(Cl)cc3)cc2)oc1N1CCCCC1	nt	i	nt	nt	i	nt
COc1cccc(C(=O)Nc2ccc3c(c2)CCCN3C(=O)c2cccs2)c1OC	?	?	?	?	9.2µM*!	?
COC(=O)c1[nH]c2ccccc2c1NC(=O)CN1CCN(c2cccc(OC)c2)C(C)C1 (centres undefined)	-18.5%	?	?	i	18.4µM*	?
COc1ccc(N=c2cc(-c3ccc(OC)cc3)oc3ccccc23)cc1	-15.9%	?	?	?	i	?
O=C(/C=C/c1ccc(S(=O)(=O)N2CCOCC2)cc1)Nc1ccc(F)c(F)c1F	-13.2%	20.6µM*	-7.3%	i	?	-3.4%
Cc1ccc(S(=O)(=O)Oc2ccccc2/C=N/NC(N)=S)cc1	4.47µM*	?	?	i	6.51µM*	-20.9%
COc1ccccc1N1CCN(C(=O)c2c(C)cc(=O)oc2C)CC1	18.5%	i	13.5%	i	i	-6.8%
CCc1cccc(C)c1Nc1c(-c2ccsc2)nc2ncccn12	nt	i	nt	nt	i	nt
O=C(Nc1cc2c(cc1Cl)OCCCO2)c1ccc(F)cc1	7.4%	16.4µM*	1.0%	i	i	48.2%
COc1ccc(-c2cccc(-c3cc(=O)oc4cc(OC)c(OC)c(OC)c34)c2)cc1	?	23.1µM*	?	?	?	3.4%
CCCn1c(NC(=O)C2CCN(S(=O)(=O)c3cccs3)CC2)nc2ccccc21	?	?	?	i	23.1µM*	-35.9%
NC(N)=N/N=C/c1ccc(OCc2ccccc2)cc1	17.8µM*	i	?	?	?	?
Cc1cc(C)cc(OCC(=O)NC(Cc2c[nH]c3ccccc23)C(=O)O)c1 (centres undefined)	nt	i	nt	i	i	4.0%
Cc1cccc2cc(CN(Cc3ccco3)C(=O)c3cccs3)c(=O)[nH]c12	0.4%	i	1.8%	i	?	-7.9%
Cc1c2cnn(CC(=O)N3CCCCC3)c(=O)c2c(C)n1Cc1ccc(Cl)cc1	nt	i	nt	nt	?	nt
COC(=O)c1cc(=O)n(Cc2ccc3c(c2)OCO3)c(=Nc2ccc(F)cc2)s1	1.7%	i	1.9%	i	?	-30.1%
Cc1cc([N+](=O)[O-])ccc1-c1ccc(C2Nc3ccccc3C(=O)N2O)o1 (centres undefined)	?	i	7.08µM*	?	23.1µM*	?
CCc1ccccc1NC(=O)C1CCN(C2=NS(=O)(=O)C(c3ccc(C)c(C)c3)=C2C)CC1	nt	i	nt	i	i	-22.5%
CNC(=O)c1ccc2nc(-c3ccccc3)c(-c3ccccc3)nc2c1	nt	i	nt	nt	i	nt
O=C(C[N+]1(CC(O)c2ccccc2)CCOCC1)c1ccccc1 (centres undefined)	nt	i	nt	nt	i	nt
Cc1nc(Nc2nc(-c3ccccc3)cc(=O)[nH]2)nc2ccccc12	?	?	18.4µM*	?	?	4.6%
O=C(Nc1ccc(F)cc1)c1ccc(S(=O)(=O)NCC2CCCO2)cc1 (centres undefined)	?	13µM*	2.9%[9.24 µM]	i	?	-8.4%
CC(C)OC(=O)c1cc2c(ccn2C)n1CC(=O)N(Cc1ccccc1)c1ccccc1	-6.9%	14.6µM*	-28.3%	i	?	43.7%

From PubChem BioAssay
